High-throughput results: PubChem BioAssay, National Center for Advancing Translational Sciences (NCATS)
A selection: hits, their analogues and other compounds. The true share with any hit is near 3.1%.
p53null 32C kill: qHTS Screen for Compounds that Selectively Target Cancer Cells with p53 Mutations: Cytotoxicity of p53 Null Cells at the Permissive Temperature; H1299-neo p53 null cells, ATP luminescence, 24 h, 32C; 0.62% of 55,000 active; Potency, µM (series often up to 46.1 µM), without a hit: top-dose activity change, negative = cytotoxicity, most hits filed as cytotoxic; AID 903, 2007;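 further: 0% = DMSO only and -100% = full killing by 100 µM tamoxifen; nearly all actives have a fitted effect of over 55% in size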
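H1299-neo, 600 cells/well; overnight 37C; cpd up to 46 uM, 24 h at 32C; ATPlite luminescence after 20 min RT; normalized to DMSO (0%) and tamoxifen 100 uM (100% kill); Hill-fit AC50.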
OvCa metastasis: Primary qHTS assay for Inhibitors of ovarian cancer metastasis using an organotypic tumor microenvironment (TME) model; SKOV3ip1-GFP adhesion/invasion on 3D omental model, fluorescence; Potency, µM (titrated, usually from 45.8 µM), for inactives: top-dose activity change, negative = inhibition, most hits filed as inhibitors; 0.1% of 46,000 active;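 further: plate controls were DMSO wells for no effect and tomatine positive control wells for full effect; nearly all actives have a fitted effect of over 65% in size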
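Primary human omental fibroblast/mesothelial 3D culture pre-formed 48 h. SKOV3ip1-GFP cells added with compounds (0.36-46 umol/L), incubated 2 h RT/16 h 37 C, fixed; GFP cells quantified at 488/509 nm.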
mTORC1 inh: Acumen qHTS Assay for Inhibitors of the mTORC1 Signaling Pathway in MEF (Tsc2-/-, p53-/-) Cells: Sytravon; Tsc2-/- p53-/- MEF, phospho-rpS6 immunofluorescence/PI, 24 h; AID 493208, 2011; 0.78% of 44,000 active; Potency, µM (top dose mostly 38.3 µM), for inactives: at the highest dose activity change, negative = inhibition, actives largely listed as inhibitors;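 further: plate controls were DMSO for no effect and rapamycin for full effect; nearly all actives have a fitted effect of over 50% in size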
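Read-out: phospho-S6 Alexa-488 intensity over PI intensity per well, scored as % active cells using thresholds from rapamycin (7.5 nM) and DMSO controls. Tsc2-/-, p53-/- MEFs exposed to compound for 24 h; PI cell count recorded as viability.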
S16 F2sN tox: Cell viability qHTS assay in S16 Pmp22-F2sN cells. Potency, µM (titrated, usually from 57.5 µM), for inactives: at the top dose activity change, negative = cytotoxicity, usual class: cytotoxic. AID 1508642, 2021. S16 Pmp22-F2sN Schwann cells viability, CellTiter-Glo, 24 h. 0.48% of 43,000 active; further: nearly all actives have a fitted effect of over 65% in size
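Used to flag compounds lowering reporter output through toxicity, this quantitative HTS measures ATP-based CellTiter-Glo luminescence in S16 Pmp22-F2sN Schwann cells after 24 h compound exposure at 37C.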
p53null 39C tox: qHTS Screen for Compounds that Selectively Target Cancer Cells with p53 Mutations: Cytotoxicity of p53 Null Cells at the Nonpermissive Temperature | 0.97% of 55,000 active | AID 904, 2007 | H1299 p53-null (neo) cells, 39C, ATPlite viability, 24 h | Potency, µM (doses to about 46.1 µM), for the others: top-dose activity, negative = cell killing, hits mostly cytotoxic;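 further: 0% = DMSO only and -100% = full killing by 100 µM tamoxifen; nearly all actives have a fitted effect of over 50% in size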
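Temperature-shift cytotoxicity format: compound titrations on p53-null or A138V-expressing H1299 cells held 24 hr at 39C, cell ATP then measured, AC50 from Hill model.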
PMP22 txn: Cell-based coincidence reporter assay to measure PMP22 gene transcription in S16 Pmp22-F2sN cells - Primary screen | 2% of 43,000 active | Potency, µM (doses to about 57.5 µM), inactives show at the top dose activity change, negative = inhibition, actives largely listed as inhibitors | S16 Pmp22-F2sN Schwann cells (luciferase reporters placed in the Pmp22 gene), FLuc/NLuc coincidence luminescence, 24 h | AID 1508649, 2021; active means clear falling dose curves in both reporters; inconclusive means both reporters move, but less clearly or upward; inactive means either reporter flat; the % is the NLuc reporter signal
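Reporter cells (S16 Pmp22-F2sN, 500–1,000 per well) exposed to compounds for 24 h, 37C, 5% CO2; lysis with FLuc read after 10 min, then Stop&Glo and NLuc read after 10 min.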
* marks the source's active call; other numbers are inactive results; i = inactive; ? = inconclusive; nt = no result shown. Unless noted, the call rests on the fitted dose curve; in most records, active means well fitted curve in the direction sought with a large enough effect; inconclusive means small, poorly fitted or top-dose-only effect, or another doubt; inactive means no such curve, though single readings can be large; an effect the other way counts as inactive or inconclusive. Unless noted, on the % scale 0 is the no-effect control and ±100 the full control effect; potency means the concentration at half of the fitted maximal effect.

SMILES | p53null 32C kill | OvCa metastasis | mTORC1 inh | S16 F2sN tox | p53null 39C tox | PMP22 txn
CCc1ccc(Nc2nc3c(S(=O)(=O)c4cccc(Cl)c4)nnn3c3ccsc23)cc1 | 4% | -12% | 2% | 2% | -10% | ?
Cc1ccc(C)c(CN2CCC(CNC(=O)Nc3ccc(Br)cc3F)CC2)c1 | -1% | ? | ? | 28µM* | ? | ?
CSc1oc(-c2ccc(F)cc2)nc1S(=O)(=O)c1ccccc1 | -1% | nt | nt | nt | 26% | nt
NC[C@H]1O[C@H](O[C@@H]2[C@@H](O)[C@@H](O[C@H]3O[C@H](CO)[C@@H](O)[C@H](N)[C@@H]3O)[C@H](N)C[C@@H]2N)[C@H](O)[C@@H](O)[C@H]1O | nt | 1% | nt | nt | nt | nt
Cc1ccccc1CCNC(=O)c1cc2ccccn2n1 | ? | 5% | 0% | nt | 10µM* | nt
NC(=O)C1CCN(C(=O)c2ccc(NC(=O)c3nsc4ccccc34)cc2)CC1 | 2.5µM* | -2% | -10% | ? | 2.8µM* | ?
COc1ccc(S(=O)(=O)NCC(c2ccco2)S(=O)(=O)c2ccc(C)cc2)cc1C (stereo unspecified) | -1% | 3% | -4% | ? | -28% | ?
CC(=O)O[C@H]1C[C@@H]2CC[C@H]3[C@H]4C[C@H]([N+]5(C)CCCCC5)[C@@H](OC(C)=O)[C@@]4(C)CC[C@@H]3[C@@]2(C)C[C@H]1N1CCCCC1 | nt | -6% | nt | nt | nt | nt
Cc1ccc(CCNC(=O)c2ccc3c(c2)nc2n3CCOC2)cc1 | -5% | -21% | -5% | 18% | -10% | -1%
O=C(Nc1ccccc1F)c1ccc2c(Cl)c3c(nc2c1)CCC3 | 1.3µM* | -16% | 0% | 0% | 1.6µM* | ?
COCCCNC(=O)c1ccc(CSc2nc3cccnc3n2Cc2ccc(OC)cc2)cc1 | 4% | i | ? | -4% | -25% | ?
Cc1ccc(CNc2ncnc3c2nc2n3CCCC2)cc1 | -12% | 25% | -1% | -3% | -13% | -33%
CC(C)n1c(C=C[C@H](O)C[C@H](O)CC(=O)O)c(-c2ccc(F)cc2)c2ccccc21 | nt | 2% | nt | nt | nt | nt
CC(C)(O)[C@H]1CC[C@@](C)([C@H]2[C@@H](O)C[C@@]3(C)[C@@H]4C[C@H](O[C@@H]5O[C@H](CO)[C@@H](O)[C@H](O)[C@@H]5O)[C@H]5C(C)(C)[C@@H](O[C@@H]6OC[C@@H](O)[C@H](O)[C@@H]6O)CC[C@@]56C[C@@]46CC[C@]23C)O1 | nt | 5% | nt | nt | nt | nt
CCc1ccc(-n2nc(CO)c(C(=O)NCC(c3ccccc3)c3ccccc3)n2)cc1 | 0% | -6% | 2% | 1% | -14% | -27%
COc1cccc(C(=O)Nc2cccc(-c3cn4ccsc4n3)c2)c1OC | -29% | -16% | 0% | -8% | 13µM* | 5%
COc1ccc(/C=C/C(=O)Nc2ccc3nc(N4CCCCC4)cc(C)c3c2)cc1OC | -7% | ? | ? | ? | -3% | ?
COc1ccc2c(c1)CC(C(=O)Nc1ccc(OC)cc1OC)CO2 (stereo unspecified) | -3% | 19% | -19% | -3% | 4% | -15%
CCc1ccc(CNC(=O)C2CCCN(c3nnc(C)c4c(C)n(-c5ccccc5)nc34)C2)cc1 (stereo unspecified) | -24% | ? | -3% | ? | 16µM* | ?
CCOc1ccc(S(=O)(=O)N(C(C)=O)c2ccc3oc(C)c(C(=O)OC)c3c2)cc1 | 35% | -20% | 6.6µM* | ? | ? | 5.4µM*
COCCN1C(=O)c2[nH]nc(-c3ccccc3O)c2C1c1ccc(Cl)c(Cl)c1 (stereo unspecified) | 51% | ? | 0% | ? | 16µM* | ?
Cc1ccc(C(C)C)c(OCC(=O)Nc2cc(-c3nc4ccccc4[nH]3)ccc2C)c1 | ? | -15% | 13µM* | ? | 7.9µM* | ?
Cc1cccc2c1-c1sc(C(=O)Nc3ccccc3C(N)=O)cc1CO2 | 16µM* | -7% | -1% | ? | ? | ?
COc1ccccc1CN1C(=O)C(=O)c2cccc(C)c21 | -5% | -3% | -2% | ? | -12% | -71%
Cc1ccccc1C(=O)c1ccc(Nc2ccc(Br)cc2N)cc1Cl | nt | -7% | nt | nt | nt | nt
SMILES | p53null 32C kill | OvCa metastasis | mTORC1 inh | S16 F2sN tox | p53null 39C tox | PMP22 txn
CCC(=O)Nc1nnc(SCc2cc(=O)c3cc(C)ccc3[nH]2)s1 | -3% | -1% | 8% | -25% | 15% | ?
Cn1cnc2c(F)c(Nc3ccc(Br)cc3F)c(C(=O)NOCCO)cc21 | nt | 8% | nt | nt | nt | nt
COc1ccc(Cl)cc1NC(=O)c1c(NCc2cccnc2)sc2c1CCC(C)C2 (stereo unspecified) | ? | -16% | 5.8µM* | ? | 5% | ?
O=C(C1CCN(c2ncnc3c2nc2n3CCCCC2)CC1)N1CCN(c2ccc(F)cc2)CC1 | 5% | 7% | 0% | ? | -23% | ?
Cc1c2cnn(-c3ccccc3)c(=O)c2c(C)n1C(C)C(=O)NCc1cccc(Br)c1 (stereo unspecified) | 19% | -9% | -9% | -16% | -16% | ?
COc1ccc(Nc2nc(N)c3cc(OC)c(OC)cc3n2)cc1 | ? | ? | 18µM* | ? | ? | ?
CN(Cc1ccccc1)C(=O)c1cc2c(s1)-c1ccc(Cl)cc1SC2 | -7% | 0% | -2% | ? | 2µM* | -1%
COC(=O)c1c(-c2ccc(Cl)cc2)noc1N1CCN(c2ccc(OC)cc2)CC1 | -7% | 11% | 2% | ? | ? | 6µM*
CCOc1ccccc1CNC(=O)CSc1nnc(C)c2c(C)n(-c3ccccc3)nc12 | 6% | -3% | -12% | 0% | 10% | -27%
Cc1ccc(C)c(N2CCN(CCCNC(=O)c3cnn(-c4ccc(F)cc4)c3C3CCN(C(=O)OC(C)(C)C)CC3)CC2)c1 | 22% | -15% | ? | ? | 25µM* | ?
COc1cc(OC)cc(C(=O)Nc2cc(-c3nc4ccccc4[nH]3)ccc2C)c1 | 7% | i | 0% | -27% | -18% | -44%
